Marburg entry: inhibitors of Marburg virus binding or entry into cells; Marburg virus pseudotype entry/binding inhibition, cell-based; Potency, µM (doses to about 49.2 µM), inactives show top-dose activity change, negative = inhibition, actives largely listed as inhibitors; actives 6.5% (n = 18,000); AID 720532
Lassa entry: blocks Lassa virus binding or cell entry | Lassa virus pseudotyped entry inhibition, cell-based qHTS | Potency, µM (highest dose often 49.2 µM), for the others: at the highest dose activity change, negative = inhibition, usual class: inhibitors | actives 4.1% (n = 18,000) | AID 720533
Starred values were filed as active, the others as inactive; u = inconclusive; x = no result given; ! = a repeat was not active; [ ] = dose if it differs, or a comment. Rows were chosen to be rich in hits. Some 8.6% of all compounds tested hit in one or more screens of this group. Calls come from the whole dose curve; tested in HEK293 cells. % is set by controls: 0 for no effect and ±100 for the full control effect; potency is the fitted concentration of half-maximal effect.

SMILES	Marburg entry	Lassa entry
Cc1nc(NCc2c(C)nn(C)c2Cl)sc1-c1ccn(CC2COc3ccccc3O2)n1 (stereo unspecified)	11.6%	-23.6%
CC1(C)C(=O)C=C[C@@]2(C)C1CC(O)[C@]1(C)C2CC[C@@]2(C)C(c3ccoc3)OC(=O)C3O[C@]312 (stereo partly specified)	12.6µM*	u
C[C@H](CO)NS(=O)(=O)c1cc(Cl)ccc1F	19.0%	9.3%
C[C@]12CC[C@@H]3c4ccc(O)cc4C[C@@H](CCCCCCCCCS(=O)CCCC(F)(F)C(F)(F)F)[C@H]3[C@@H]1CC[C@@H]2O (stereo partly specified)	-14.2%	6.31µM*
CC(=O)[C@@]1(O)[C@H](O)CC2C3CCC4CC(O)CC[C@]4(C)C3CC[C@@]21C (stereo partly specified)	23.9%	-2.9%
CCC(C)c1cc([N+](=O)[O-])cc([N+](=O)[O-])c1OC(=O)OC(C)C (stereo unspecified)	u	17.8µM*
Nc1ccc2cc3ccc(N)cc3nc2c1	10µM*	25.1µM*
C=CCN1c2ccccc2[C@]23CCC(=O)N(CCOC)C2=NC(C(=O)OC)=C(C(=O)OC)[C@H]13	12.9%[8.59 µM]	50.4%[8.59 µM]
O=C(NN=C1C[C@@H](O)[C@H](O)[C@H]2[C@@H]3C(=O)N(C[C@@H]4CCCO4)C(=O)[C@@H]3CC[C@@H]12)OCc1ccccc1	-4.7%[8.59 µM]	x
Cc1cc2c(OCC(CNC(C)(C)C)OC(=O)c3ccccc3)cccc2[nH]1 (stereo unspecified)	35.5µM*	-20.5%
O=C1OC2(CCCCC2)CC2=C1[C@H]1O[C@](CCCCN3C(=O)c4ccccc4C3=O)(Cc3ccccc31)O2	u	-20.7%[8.59 µM]
O=C(C=Cc1ccccc1)Nc1cccc(C(=O)NCCc2ccccc2)c1	7.6%	-12.6%
Oc1cccc(-c2nc(-c3ccccc3)[nH]c2-c2ccncc2)c1	7.91µM*	x
Nc1ccc(O)c(C(=O)O)c1	u	-7.0%
CCN1C(=O)NC(CCc2ccccc2)C(C(C)=O)=C1C (stereo unspecified)	-8.9%[8.59 µM]	-12.1%[8.59 µM]
COc1ccc(CCN(C)CCCOc2ccc(S(=O)(=O)c3[nH]c4ccccc4c3C(C)C)cc2)cc1OC	3.98µM*	14.1µM*
C[C@@H]1[C@@H](c2ccccc2)Oc2c(Cl)cccc2S(=O)(=O)N1Cc1ccc(F)cc1	u	6.7%
C[C@@H]1O[C@@H](O[C@H]2C[C@@H](O)[C@]3(CO)[C@H]4[C@H](O)C[C@]5(C)[C@@H](C6=CC(=O)OC6)CC[C@]5(O)[C@@H]4CC[C@]3(O)C2)[C@H](O)[C@H](O)[C@H]1O	u	0.0316µM*
CNc1ccnc(-c2ccccc2CN(C)C)n1	-5.5%	3.7%
C=CC[C@H]1C(=O)N2[C@@H](C[C@@H](C)[C@@H]2c2ccccc2)[C@@H](CC=C)C(=O)N2[C@H]1C[C@@H](C)[C@@H]2c1ccccc1	u	30.8%[8.59 µM]
CN1CCN([C@@H]2C[S+](=O)([O-])N[C@@H]2COCc2ccccc2)CC1	24.1%	3.9%
CC(C)CCOC(=O)c1ccc(N(C)C)cc1	7.9%	8.0%
O[C@@H]1C[C@H](c2ccccc2)N(CC2CCCCC2)C[C@@H]1n1cc(C2CC2)nn1	-27.3%	-21.2%
C=C(C)C(=O)OC[C@@H]1CN2[C@H](c3ccc(Br)cc3)[C@H](C)CC[C@H]2C(=O)O1	45.7%[8.59 µM]	10.6%[8.59 µM]
COc1ccc(COc2cc(-c3cccc(OC)c3)nc3ccc(NC(=O)c4ccc(Cl)cc4)cc23)cc1	-18.2%	-29.1%
SMILES	Marburg entry	Lassa entry
CCC[C@H]1CN(Cc2cccnc2)C(=O)[C@H]1CC(=O)Nc1ccc(Br)cc1	27.8%	11.5%
CCCCCCCCCCCC[n+]1ccc2ccccc2c1	11.2µM*	8.91µM*
CC[C@H](c1ccc(O)cc1)[C@@H](CC)c1ccc(O)cc1	13.6%[17.8 µM]	u
CCCOC(=O)c1ccc(O)cc1	14.9%[107 µM]	-16.2%[107 µM]
O=C1CS(=O)(=O)N(Cc2ccccc2)[C@H]1Cc1ccccc1	20.9%	3.4%
COc1cccc(CO[C@H]2C=C[C@@H](c3ccccc3)O[C@H]2CO)c1	-7.5%[8.59 µM]	-25.8%[8.59 µM]
CC(CCN1CCc2nc(-c3ccccc3)c(-c3ccccc3)cc2C1)=NO[C@H](C)CN1CCCCc2nc(C)c(C)cc21	24.9%[8.59 µM]	7.4%[8.59 µM]
Oc1cc[c]([Hg][Cl])cc1	3.55µM*	4.47µM*
Cc1c2ccncc2c(C)c2c1[nH]c1ccccc12	4.47µM*	0.2%[17.8 µM]
COc1ccc2[nH]c(C(=O)c3ccccc3)cc2c1	3.16µM*	-8.9%
c1ccc(-c2[nH]ncc2-c2ccnc(-c3ccc(OCCN4CCOCC4)cc3)c2)nc1	-19.1%	-14.4%
O=C(c1cccs1)N1C[C@@H](n2cc(C3CC3)nn2)[C@@H](O)C[C@@H]1c1ccc(Cl)cc1	-11.1%	-19.4%
C[C@@H](Cc1ccccc1)Nc1ncnc2c1ncn2[C@@H]1O[C@H](CO)[C@@H](O)[C@H]1O	48.0%	3.4%
C=CCN1c2ccccc2[C@]23CCC(=O)N(Cc4cc(OC)c(OC)c(OC)c4)C2=NC(C(=O)OC)=C(C(=O)OC)[C@H]13	-6.7%[8.59 µM]	-15.4%[8.59 µM]
CCc1cc(Cl)c(OC)c(C(=O)NC[C@@H]2CCCN2CC)c1O	4.47µM*	u
c1cc(-c2cnn3cc(-c4ccc(OCCN5CCCCC5)cc4)cnc23)ccn1	12.6µM*	40.6%
